# Measurements reported in the supplement of paper PMC7411054.
# Counter-ions that a name gives are not always drawn.
# Key:
# Test in all cases: lowest phenotypically active concentration; higher = less potent
# Conditions in all cases: treatment time: 24 h
# [1] = tested on: A549-TP53BP1-CLTA
# In short: (§1)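 After 24 h at 0.3, 1, 3 or 9 µM, with four wells per treatment, fifteen gene-edited A549, HepG2 and WPMY1 reporter lines carrying BFP, GFP and RFP/FusionRed were imaged live. Each well's live-cell features were expressed relative to solvent control wells. Deviation required ≥3 of 4 wells past the 95th percentile of control Euclidean distances, and reproducibility a median replicate Pearson correlation over the 95th percentile of non-replicates. Phenotypic activity rested on both.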
# [2] = tested on: A549-TUBA1B-RELA
# In short: as §1
# [3] = tested on: WPMY1-TP53BP1-CLTA
# In short: as §1
# [4] = tested on: WPMY1-TUBA1B-RELA
# In short: as §1
# [5] = tested on: HepG2-TUBA1B-RELA
# In short: as §1
# [6] = tested on: HepG2-ACTB-RAB5A
# In short: as §1
# [7] = tested on: A549-CANX-COX4
# In short: as §1
# [8] = tested on: HepG2-GM130-SQSTM1
# In short: as §1
# [9] = tested on: HepG2-CANX-COX4
# In short: as §1
# [10] = tested on: HepG2-TP53BP1-CLTA
# In short: as §1
smiles,measurement,setting,value
O=c1c(-c2ccc(O)cc2)coc2cc(O)cc(O)c12 [Genistein],lowest phenotypically active concentration,[1],9 µM
same,lowest phenotypically active concentration,[2],9 µM
same,lowest phenotypically active concentration,[3],9 µM
same,lowest phenotypically active concentration,[4],9 µM
CCc1ccc(/C=C/C(=O)Nc2ccc(C(C)=O)cc2)o1 [Heclin],lowest phenotypically active concentration,[2],9 µM
COc1ccc(-n2c(SCCCN3C(=O)c4cccc5cccc(c45)C3=O)nnc2-c2ccncc2)cc1,lowest phenotypically active concentration,[2],3 µM
Cc1cccc(CN2CCN(C(c3ccccc3)c3ccc(Cl)cc3)CC2)c1 (stereo not given) [Meclizine dihydrochloride],lowest phenotypically active concentration,[5],9 µM
Cc1cc(C(C)Nc2ccccc2)c2nc(N3CCOCC3)cc(=O)n2c1 (stereo not given),lowest phenotypically active concentration,[6],9 µM
N=C(N)NC(=N)NCCc1ccccc1 [phenformin],lowest phenotypically active concentration,[7],9 µM
Cc1nc2sccn2c(=O)c1CCN1CCC(=C(c2ccc(F)cc2)c2ccc(F)cc2)CC1 [Ritanserin],lowest phenotypically active concentration,[8],9 µM
same,lowest phenotypically active concentration,[5],9 µM
CCOC(=O)N1CCC(=C2c3ccc(Cl)cc3CCc3cccnc32)CC1 [loratadine],lowest phenotypically active concentration,[9],3 µM
CCOC(=O)C1=C[C@]2(CC)CCCN3CCc4c(n1c1ccccc41)[C@@H]32 [Vinpocetine],lowest phenotypically active concentration,[6],9 µM
C[C@@H]1CCN(C(=O)CC#N)C[C@@H]1N(C)c1ncnc2[nH]ccc12,lowest phenotypically active concentration,[9],9 µM
same,lowest phenotypically active concentration,[8],9 µM
same,lowest phenotypically active concentration,[10],9 µM
CC(C)(C)c1cc(/C=C(\C#N)C(N)=S)cc(C(C)(C)C)c1O,lowest phenotypically active concentration,[7],9 µM
same,lowest phenotypically active concentration,[1],9 µM
same,lowest phenotypically active concentration,[6],9 µM
same,lowest phenotypically active concentration,[9],9 µM
same,lowest phenotypically active concentration,[8],9 µM
same,lowest phenotypically active concentration,[10],9 µM
same,lowest phenotypically active concentration,[5],9 µM
same,lowest phenotypically active concentration,[3],9 µM
"Cc1c(C)c2c(c(C)c1O)CC[C@@](C)(CCC[C@H](C)CCC[C@H](C)CCCC(C)C)O2 [Tocopherol (R,S)]",lowest phenotypically active concentration,[9],3 µM
CC1(C)CCC(C)(C)c2cc(C(O)C(=O)Nc3ccc(C(=O)O)cc3F)ccc21 (stereo not given),lowest phenotypically active concentration,[9],9 µM
COc1ccc(CC2c3cc(OC)c(OC)cc3CC[N+]2(C)CCC(=O)OCCCCCOC(=O)CC[N+]2(C)CCc3cc(OC)c(OC)cc3C2Cc2ccc(OC)c(OC)c2)cc1OC (stereo not given) [Atracurium besilate],lowest phenotypically active concentration,[9],9 µM
same,lowest phenotypically active concentration,[8],3 µM
CO[C@H]1C=CO[C@@]2(C)Oc3c(C)c(O)c4c(O)c(c(/C=N/N5CCN(C)CC5)c(O)c4c3C2=O)NC(=O)C(C)=CC=C[C@H](C)[C@H](O)[C@@H](C)[C@@H](O)[C@@H](C)[C@H](OC(C)=O)[C@@H]1C [Rifampicin],lowest phenotypically active concentration,[9],3 µM
Nc1ncnc2c1ncn2[C@@H]1O[C@H](CO)[C@@H](O)[C@H]1O [Adenosine],lowest phenotypically active concentration,[6],9 µM
Nc1nnc(Sc2ncc([N+](=O)[O-])s2)s1,lowest phenotypically active concentration,[2],9 µM
Cc1cc(C(=O)Nc2cccc(C(=O)Nc3cccc(C(F)(F)F)c3)c2)on1,lowest phenotypically active concentration,[9],1 µM
O=c1c(O)c(-c2ccc(O)cc2)oc2cc(O)cc(O)c12 [Kaempferol],lowest phenotypically active concentration,[3],9 µM
C[C@H](NC(=O)[C@@H](O)c1cc(F)cc(F)c1)C(=O)N[C@@H]1C(=O)N(C)c2ccccc2-c2ccccc21,lowest phenotypically active concentration,[9],1 µM
Nc1nnc2[nH]c3ccccc3nc1-2,lowest phenotypically active concentration,[9],9 µM
CCc1c(C(=O)Nc2cc(S(=O)(=O)N(CC)CC)ccc2O)[nH]c(C)c1C(C)=O,lowest phenotypically active concentration,[6],9 µM
same,lowest phenotypically active concentration,[9],9 µM
Cc1ccc(-n2sc3ccccc3c2=O)cc1,lowest phenotypically active concentration,[9],9 µM
same,lowest phenotypically active concentration,[8],9 µM
c1ccc(-c2n[nH]cc2-c2ccnc3ccccc23)nc1,lowest phenotypically active concentration,[2],9 µM
same,lowest phenotypically active concentration,[9],9 µM
same,lowest phenotypically active concentration,[8],9 µM
same,lowest phenotypically active concentration,[10],9 µM
O=C(O)COc1ccc(Br)cc1/C=C1\SC(=S)N(Cc2cccnc2)C1=O,lowest phenotypically active concentration,[8],3 µM
CC(C)(C)c1ccc(C(=O)Nc2cn3cc(-n4ccnc4)ccc3n2)cc1,lowest phenotypically active concentration,[6],3 µM
CCCc1cc2c(N3CCN(C4=NCC(C)(C)S4)CC3)ncnc2s1 [MI 2 dihydrochloride],lowest phenotypically active concentration,[6],9 µM
same,lowest phenotypically active concentration,[9],9 µM
same,lowest phenotypically active concentration,[8],9 µM
same,lowest phenotypically active concentration,[10],9 µM
Cc1cc2sc(NC(=O)Cc3ccccc3)nc2cc1Cl,lowest phenotypically active concentration,[2],9 µM
CC(C)NCC(O)COc1ccc(CC(N)=O)cc1 (stereo not given) [atenolol-()],lowest phenotypically active concentration,[3],9 µM
NS(=O)(=O)c1cc2c(cc1C(F)(F)F)NC(Cc1ccccc1)NS2(=O)=O (stereo not given) [bendroflumethiazide],lowest phenotypically active concentration,[9],3 µM
CC(C)N(CCCNC(=O)Nc1ccc(C(C)(C)C)cc1)C[C@H]1O[C@@H](n2cc(Br)c3c(N)ncnc32)[C@H](O)[C@@H]1O,lowest phenotypically active concentration,[1],3 µM
same,lowest phenotypically active concentration,[6],3 µM
same,lowest phenotypically active concentration,[9],9 µM
same,lowest phenotypically active concentration,[8],3 µM
same,lowest phenotypically active concentration,[10],1 µM
same,lowest phenotypically active concentration,[5],9 µM
same,lowest phenotypically active concentration,[3],9 µM
same,lowest phenotypically active concentration,[4],9 µM
